Assay outcomes as filed in PubChem BioAssay.
An excerpt weighted towards active compounds, which were near 2.2% of everything screened.
KLF5 inh – kruppel-like factor 5 inhibition; AID 1700; DLD-1 KLF5 promoter-luciferase reporter, luminescence; actives 0.23% (n = 290,000); inhibition, % at 5 µM;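 active means inhibition above a per-plate limit of that plate's mean compound inhibition plus 3 SD, cut at about 60% in these data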;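 further: 0% = DMSO wells and 100% = LY294002 at 200 µM; higher means less KLF5 promoter-driven luciferase light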
IEC-6 tox-1 – kills IEC-6 intestinal cells in KLF5 counter-screen | actives 0.78% (n = 290,000) | IEC-6 cytotoxicity, luminescence viability | inhibition, % at 5 µM; in the data active means inhibition above about 22%;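 further: 0% = plate median of test compound wells and 100% = cytotoxic reference compound wells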
BaF3 tox – parental Ba/F3 viability inhibition as JAK2V617F counter-screen | CellTiter-Glo ATP luminescence | AID 1486 | inhibition, % at 5.6 µM | actives 1.1% (n = 220,000);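 active means inhibition above a per-campaign cutoff, the mean inhibition of all tested compounds plus 3 SD, cut at about 27% in these data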;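 further: 0% = DMSO wells and 100% = JAK Inhibitor I control wells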
aSyn 5UTR inh – MLPCN primary screen, SNCA 5' untranslated region. inhibition, % (tested at 7.5 µM). actives 0.82% (n = 300,000). alpha-synuclein 5'UTR reporter, inhibitor activity; in the data active means inhibition above about 60%; inconclusive means no clear call, values can overlap the other calls;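 further: H4 neuroglioblastoma cells stably carrying SNCA 5'UTR luciferase fusion; 0% = DMSO wells and 100% = positive control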
Ba/F3 V617F tox – lowers viability of Ba/F3 cells expressing EpoR and JAK2V617F; ATP luminescence; inhibition, % at 5.6 µM; actives 1.1% (n = 220,000); AID 1446;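 active means inhibition above the campaign mean plus 3 SD over all tested compounds, cut at about 24% in these data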;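 further: cytokine-independent growth of Ba/F3 cells driven by EpoR plus mutant JAK2; 0% = DMSO-treated cells and 100% = JAK inhibitor I control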
APP transl inh – APP translation inhibition. SH-SY5Y APP 5'UTR-luciferase reporter, luminescence. inhibition, % at 2 µM. actives 0.82% (n = 190,000);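 active means inhibition above a set limit, derived from the sample mean plus 3 SD, cut at about 45% in these data; inconclusive means one replicate passes the limit while the other fails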
KLF5 inh confirm – confirmation of KLF5 inhibitors; shares compounds with KLF5 inh; DLD-1 KLF5 promoter firefly luciferase reporter, luminescence; inhibition, % at 4 µM; actives 79% (n = 610); AID 1834;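 active means inhibition above a set limit taken from the earlier primary screen, cut at about 63% in these data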;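 further: 0% = DMSO wells and 100% = LY294002 at 200 µM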
IEC-6 tox-2 – counter-screen for KLF5 inhibitors: cytotoxicity in rat IEC-6 cells | inhibition, % at 4 µM | IEC-6 rat intestinal cells, viability luminescence | actives 56% (n = 610) | shares compounds with KLF5 inh | AID 1905; in the data active means inhibition above about 23%;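 further: cells exposed to compounds for 48 hours before viability read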
Active calls of the source: *; ? = inconclusive; nt = not tested or not shown.

SMILES	KLF5 inh	IEC-6 tox-1	BaF3 tox	aSyn 5UTR inh	Ba/F3 V617F tox	APP transl inh	KLF5 inh confirm	IEC-6 tox-2
CCOc1ccc(N=Nc2ccc(O)c3ncccc23)cc1	64.8*	13.5	nt	18.0	nt	nt	18.9	-0.7
O=C(NCc1ccccc1)c1ncn[nH]1	-2.9	2.0	-6.2	2.5	-0.1	nt	nt	nt
CCCCc1ccc(NC(=S)NCc2ccc(OC)cc2)cc1	-19.0	3.7	5.5	9.6	0.8	-24.2	nt	nt
COc1ccc(OCc2cccc(C(=O)Nn3cc([N+](=O)[O-])cn3)c2)cc1	93.4*	4.1	11.8	13.1	5.9	-25.1	102.6*	5.0
COc1ccc(OC)c(NC(=O)C(=O)NNC(=O)C23CC4CC(CC(C4)C2)C3)c1	12.4	0.9	2.1	9.2	-1.0	nt	nt	nt
COc1cc(C(=O)NNC(=O)c2ccco2)cc(OC)c1OC	-17.8	-0.4	nt	-19.7	nt	nt	nt	nt
COCCNC(=O)c1cc(-c2ccccn2)nc2ccc(S(=O)(=O)N3CCC(C)CC3)cc12	-19.6	0.9	nt	4.9	nt	nt	nt	nt
CC(C)C(=O)Nc1ccc(-c2nc3ncccc3o2)cc1	-52.5	8.6	nt	-8.9	nt	nt	nt	nt
Cc1cc(Br)cc(/C=N/NC(=O)c2ccc3c(c2)OCO3)c1O	70.5*	16.3	nt	7.8	nt	nt	60.6	15.0
O=C(c1cccnc1)N1CCN(C/C=C/c2ccccc2)CC1	-18.0	2.8	5.6	14.7	0.4	-9.1	nt	nt
CC(C)(C)NC(=O)/C(=C/c1ccco1)c1ccccc1	-16.9	2.1	5.2	4.8	0.7	-12.9	nt	nt
CC1(C)N=C(N)N=C(N)N1c1ccc(OCCCOc2ccccc2)c(Cl)c1	76.9*	81.8*	101.6*	78.3*	97.3*	nt	72.7*	65.6*
O=C(NCCc1ccccc1)c1ccc2c(c1)OCCCO2	100.0*	2.2	nt	107.1*	nt	nt	109.1*	15.3
CN(CC(=O)Nc1cccc(F)c1)C(=O)CC1CC2CCC1C2 (stereo unspecified)	-9.8	2.9	nt	-7.1	nt	nt	nt	nt
CN(C)c1ccc(/C=C(\C#N)c2ccccn2)cc1	68.8*	9.5	7.4	101.5*	3.1	-95.0	65.8*	14.9
CCc1nnc(SCC(=O)NCCC2=CCCCC2)nc1CC	-9.4	11.3	nt	3.1	nt	nt	nt	nt
COc1cc(C(=O)Nc2ccccn2)cc(OC)c1OC	-21.4	-0.7	2.9	-3.5	-1.4	-7.5	nt	nt
O=C(Nc1cccnc1)c1cccs1	72.2*	2.3	87.5*	8.6	45.7*	8.9	69.7*	5.3
CCN(CC)S(=O)(=O)c1ccc(N/N=C/c2cc(OC)ccc2O)nc1	67.7*	15.6	54.5*	86.8*	81.5*	74.0*	74.4*	3.9
O=C(c1cc([N+](=O)[O-])ccc1Cl)N1CCc2ccccc21	-19.4	1.1	nt	23.4	nt	nt	nt	nt
COCCn1c(C)cc(C2=NNC(=Nc3ccccc3F)SC2)c1C	88.6*	9.3	3.6	91.4*	-3.4	52.4*	-4.5	-6.6
COc1cccc2c1C(CO)N1C(C#N)C3CC(C(=O)O)C(C1C2)N3C (stereo unspecified)	109.9*	100.4*	95.1*	nt	93.8*	nt	108.8*	99.8*
N/C(=N\OC(=O)c1ccc2ccccc2c1)c1ccccn1	86.3*	3.4	8.5	95.5*	2.9	-158.2	-17.3	2.9
Cc1ccc(NC(=O)c2cc(C)n(-c3cccc(C)c3)c2C)cc1	77.5*	-4.7	-0.7	-61.9	0.8	-62.8	88.6*	-1.0
O=C(CCCc1ccccc1)c1ccc2c(c1)OCCO2	70.2*	3.1	5.0	86.2*	4.9	-41.7	88.2*	-5.4
SMILES	KLF5 inh	IEC-6 tox-1	BaF3 tox	aSyn 5UTR inh	Ba/F3 V617F tox	APP transl inh	KLF5 inh confirm	IEC-6 tox-2
CC(C)(C)C(=O)CN1C(=O)NC2(CCCc3ccccc32)C1=O (stereo unspecified)	-19.9	1.5	nt	5.4	nt	nt	nt	nt
C#Cc1ccc([C@@H]2C=C(C(=O)N3CCN(Cc4ccccc4)CC3)O[C@H](OCCCCO)C2)cc1	66.0*	17.9	87.5*	98.8*	93.9*	-17.7	72.9*	2.8
Oc1c(Cl)cc(CN2CCCCC2)c2cccnc12	97.9*	7.0	nt	38.5	nt	nt	92.3*	11.7
C/C(=N\NC(=O)OC(C)(C)C)c1ccccc1Br	-79.0	9.5	1.4	-84.4	1.9	-20.1	nt	nt
O=C(Nc1ccc(N2CCCC2)c(Cl)c1)c1ccco1	-149.4	-3.1	4.5	-113.2	4.5	-211.1	nt	nt
CCN(CC)S(=O)(=O)c1cc(OC)ccc1N=Nc1ccc(O)c2ncccc12	86.6*	7.0	nt	?	nt	nt	86.8*	4.0
O=C(Nc1cccc(O)c1)c1cc(-c2ccc3c(c2)OCO3)on1	83.4*	0.4	nt	69.3*	nt	nt	71.8*	-7.3
O=C(Nc1nnc(-c2ccc(Cl)cc2)o1)C1CCCCC1	nt	nt	nt	-80.1	nt	nt	nt	nt
O=C(NCCc1ccccc1)c1ccc2c(c1)OCCO2	96.9*	2.5	nt	105.8*	nt	nt	95.1*	-3.8
Cn1cccc1-c1cc(C(=O)N/N=C/c2cc(Br)ccc2O)[nH]n1	65.3*	12.2	nt	70.5*	nt	nt	78.8*	-2.2
COc1ccc(C=O)cc1Oc1nc(Cl)ncc1F	-14.4	0.6	5.9	15.6	-1.9	-7.2	nt	nt
C/C(=N\NC(=O)c1cc(-c2cccc(OC(C)C)c2)nc2ccccc12)c1cccnc1	-28.3	-2.9	nt	17.2	nt	nt	nt	nt
Cc1ncc(CO)c(/C=N/NC(=S)Nc2ccc(F)cc2)c1O	-40.8	-5.9	3.6	12.8	2.2	32.0	nt	nt
Cc1ccc(/C(O)=C2\C(=O)C(=O)N(Cc3cccnc3)C2c2ccccc2[N+](=O)[O-])cc1 (stereo unspecified)	-73.5	18.1	4.6	-98.9	-0.2	11.1	nt	nt
CCOc1ccccc1-n1nnnc1SC(C)C(=O)OC (stereo unspecified)	5.1	-7.8	4.2	4.9	0.8	5.4	nt	nt
C/C(=N\NC(=O)c1c([N+](=O)[O-])c(C)nn1C)c1ccc(NC(=O)c2ccc(C)o2)cc1	-53.2	-2.6	nt	-104.2	nt	nt	nt	nt
O=C(Nc1ccc(OCC(F)(F)C(F)F)c(C(F)(F)F)c1)c1ccccc1	-48.0	10.3	1.0	-100.7	-1.7	-2.8	nt	nt
CCOc1cccc(/C=N/NC(=O)c2ccc3c(c2)OCCO3)c1O	65.0*	10.6	nt	41.6	nt	nt	93.4*	-1.0
COc1ccc(Nc2cc(C)nc3ccccc23)cc1	4.5	19.7	2.1	19.6	2.4	5.3	nt	nt
O=C(NC1=NCCS1)C1COc2ccccc2O1 (stereo unspecified)	68.8*	-0.4	3.5	98.2*	3.4	1.7	71.0*	-8.0
CCOc1ccc(NC(=O)CCc2nnc3ccc(N4CCC5(CC4)OCCO5)nn23)cc1	-18.1	-6.3	nt	33.2	nt	nt	nt	nt
OCCNc1ncnc2c1cnn2Cc1ccccc1	-27.2	-2.5	nt	-3.3	nt	nt	nt	nt
Cc1cc(C)c2nc(NC(=O)[C@@H](NC(=O)c3cccc(S(=O)(=O)N4CCOCC4)c3)C(C)C)sc2c1	73.8*	-7.1	10.5	31.4	3.4	-10.0	100.0*	45.2*
CC(=O)c1ccc(Nc2cc(C)nc3c(C)cc(C)cc23)cc1	67.4*	73.2*	81.4*	21.1	81.1*	89.1*	78.9*	49.5*
